Experimental findings from PubChem BioAssay AID624351 (Southern Research Specialized Biocontainment Screening …, 2012) are described below.

SMILES strings stand for the structures. In all, about 2,400 compounds went through this assay and about 1,400 (58%) were called active.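 How the source made its calls: active means inhibition of 30% or more at any tested dose; inconclusive means primary hits over the limit that were never retested; inactive means the rest.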 The set was probably picked from earlier hits. The list shows a part of the results.

A short description of this experiment: coupled detection enzyme interference, dose response, artefact control for MgcRacGAP inhibitor project, biochemical, coupled enzyme counter-screen (AID 624351).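 Further: signal is the ADP detection kit reading of free GDP without any GAP enzyme.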 As to conditions: ADP Hunter coupled enzyme counter-screen, fluorescence, no MgcRacGAP; series mostly up to 80 µM. A general note: A counterscreen serves to expose hits that act by an unwanted route or on another target.
The IC50 is the point on the concentration scale where inhibition reaches its midpoint. On to `CCN(CC)C(=O)C1CCCN(Cc2ccc3c(c2)OCO3)C1` (configuration not stated), for which the IC50 result is “inactive”.
With `O=C1/C(=C/c2ccccc2[N+](=O)[O-])COc2ccccc21` the entry was “inactive”; with `O=C(CSc1ccc2ccccc2n1)N/N=C/c1ccc(O)cc1`, 73.6 µM (active); with `Cc1ccc(NC(=O)C2=C(c3ccccc3)S(=O)(=O)CCS2(=O)=O)cc1`, “inactive”.
With `NC(N)=N/N=C/c1ccc(Cl)cc1Cl` the entry was “inactive”; with `COc1cc(C)c(N)cc1C(C)C`, 34.2 µM (active).
With `COc1cc2c(cc1N)-c1ccc(N)cc1C2` the figure was 36.1 µM (active).
For the compound `COc1cc(/C=N/NC(=O)CCC(=O)Nc2ccc(F)cc2)ccc1O`, the half-maximal inhibitory concentration (IC50) is 36.4 µM (active).
With `COc1ccccc1-c1cn[nH]c1-c1ccc(O)cc1O` the figure was 51.4 µM (active).
Regarding `CCN1CCN(CCOc2cccc(Oc3ccccc3)c2)CC1`, the IC50 result was “inactive”.
The value for `COC1=C/C(=C/c2c(N)n3cc(C)sc3nc2=O)C=CC1=O` was 82 µM (active).
The value for `Oc1ccc2ccc(Cl)cc2c1` was 53.9 µM (active); that for `C#CCOCCOCCOCCNc1nc(N2CCN(C(=O)CCCCCCCCCCNC(=O)[C@@H](CCSC)n3cc(CCO)nn3)CC2)nc(N2CCN(C(=O)CCCCCCCCCCNC(=O)[C@H](CO)n3cc(CCCCCN)nn3)CC2)n1` was “inactive”; that for `Cc1ccc(S(=O)(=O)Oc2ccc(/C=C3\C(=N)N4N=C(S(C)(=O)=O)SC4=NC3=O)cc2)cc1` was “inactive”.
The value for `COc1cc(/C=C2\SC(N)=NC2=O)cc(Cl)c1O` was 45.7 µM (active).
On to `O=C(c1cc(C2CC2)nn1-c1ccccc1)N1CCN(c2ccc(O)cc2)CC1`, for which the IC50 was 42.2 µM (active).
With `O=C(C1CCN(Cc2cc(Cl)ccc2O)CC1)N1CCN(Cc2ccccc2)CC1` the entry was “inactive”; with `Cc1ccc(S(=O)(=O)N[C@H](C(=O)OCn2nnc3ccccc3c2=O)C(C)C)cc1`, “inactive”.
Take `CCOc1ccccc1N1CCN(C/C=C/c2ccc(N(C)C)cc2)CC1`: the IC50 result is “inactive”.
Take `Cc1nc(/N=C(\N)NC(=O)N2c3ccccc3Sc3ccccc32)nc2ccccc12`: the IC50 entry is “inactive”.
The value for `O=C1Nc2ccccc2C1=Nc1ccc2[nH]c3ccccc3c2c1` was 23.4 µM (active).
`COc1cc(-c2cc(-c3ccc(F)cc3)nc(N)c2C#N)ccc1O`: the IC50 entry is “inactive”.
With `COC(=O)c1ccc(NC(=S)Nc2ccc(O)cc2)cc1`, the IC50 is 68.1 µM (active).
As for `CCOc1cc(CNc2ccc(N3CCOCC3)cc2)cc(Br)c1OCC`, the IC50 is 16.9 µM (active).
With `CN(C)c1cc2c3ccccc3n(C)c2cc1N` the figure was 13.4 µM (active).
The value for `CCC(CC)NCc1ccc2c(c1)c1ccccc1n2CC` was “inactive”; that for `Nc1ccc2cc3[nH]c4cc(N)ccc4c3nc2c1` was “inactive”; that for `CN(C)C=Nc1ccc2nc3c(cc2c1)[nH]c1ccccc13` was “inactive”.
For the compound `COc1ccc2c(c1)c(C(=O)N/N=C/c1ccc(O)c(O)c1)c(C)n2C`, the IC50 was 22 µM (active).
The value for `S=c1[nH]nc2ccccn12` was 24 µM (active).
With `CCN1CCN(CCOc2ccccc2OCc2ccccc2)CC1` the entry was “inactive”; with `CSc1nc(C)c2c(n1)N(c1ccc(O)cc1)CC2`, 16.2 µM (active); with `O=C1C(=Cc2cccc(O)c2O)SC(=S)N1CCCN1CCOCC1`, “inactive”.
The value for `Cc1nc2ccccc2nc1N/N=C/c1ccc(O)cc1` was 30.5 µM (active).
On to `C[C@@H]1O[C@@H](OC[C@H]2O[C@@H](Oc3cc(O)c4c(=O)cc(-c5ccc(O)c(O)c5)oc4c3)[C@H](O)[C@@H](O)[C@@H]2O)[C@H](O)[C@H](O)[C@H]1O`, for which the half-inhibitory concentration (IC50) is 46 µM (active).
With `Cc1ccc(O)c(N=Cc2sc3ccccc3c2Cl)c1` the figure was 39.7 µM (active); with `COc1ccccc1C(=O)N1CCN(Cc2cccnc2)CC1`, “inactive”; with `Cc1nc2ncccn2c1-c1csc(Nc2ccc(O)cc2)n1`, 11.1 µM (active).
The value for `Nc1ccc(N=Nc2ccc(O)cc2)c(N)n1` was 10.2 µM (active).
With `Cc1ccccc1OCCN1CCCC1` the entry was “inactive”; with `COCC(C)NCc1ccc(OC)c(Br)c1` (configuration not stated), “inactive”.
Regarding `N=C1/C(=C/c2ccc(Br)o2)C(=O)N=C2SC(CC(=O)N3CCCC3)=NN12`, the IC50 entry was “inactive”.
The value for `Cc1cc(-c2n[nH]c(=S)n2/N=C/c2ccccc2[N+](=O)[O-])n[nH]1` was 83.5 µM (active); that for `NC1=NC(=O)S/C1=C\c1ccc(O)cc1` was 20.2 µM (active); that for `CC1(C)CC(=O)C(C(C2=C(O)CC(C)(C)CC2=O)c2ccc(Br)s2)C(=O)C1` (configuration not stated) was “inactive”.
For the compound `Cc1cc(N)c2cc(NC(=O)/C=C/c3ccccc3Cl)ccc2n1`, the IC50 entry was “inactive”.
With `Nc1ccc(O)c([N+](=O)[O-])c1` the figure was 43.9 µM (active); with `S=c1[nH]nc2sc3ccccc3n12`, 32.3 µM (active).
With `COc1ccc(OCCOCCN2CCN(C)CC2)cc1` the entry was “inactive”; with `NC(=S)N/N=C/c1cccc(O)c1O`, 32.6 µM (active).
With `CN(C)c1nc(=NCc2cccs2)ss1` the entry was “inactive”.
As to `COC1=C(Nc2ccc(O)cc2)C(=O)c2ccccc2C1=O`, the IC50 was 30.7 µM (active).
With `CCN(CC)S(=O)(=O)c1ccc(N/N=C/c2ccc(O)cc2O)nc1` the figure was 29.4 µM (active); with `CN1CCCN(Cc2ccccc2C(F)(F)F)CC1`, “inactive”; with `O=C(CSc1cn[nH]n1)Nc1cccc(C(=O)O)c1`, “inactive”.
With `COc1cc(Sc2ccc(C)cc2)c(OC)cc1N` the figure was 22.5 µM (active); with `COc1cc(C=NNC(=O)c2ccccc2-n2cccc2)ccc1O`, 36.4 µM (active); with `Cc1ccc(Cl)cc1-c1ccc(C=Nc2ccc(N3CCOCC3)cc2)o1`, 11.4 µM (active).
With `CC(=O)c1c(Nc2ccc3c(c2)OCCO3)oc(C)cc1=O` the figure was 77.3 µM (active); with `COc1ccc(C)cc1NC(=O)C(NCC(O)c1ccccc1)c1ccccc1` (configuration not stated), “inactive”.
As to `CCOC(=O)c1[nH]c2ccccc2c1NC(=S)Nc1ccccc1C`, the concentration for half-maximal inhibition (IC50) was 45.3 µM (active).
With `O=c1oc2ccccc2c2c1C(c1ccc(Cl)cc1)Nc1ccc3ccccc3c1-2` (configuration not stated) the entry was “inactive”.
Regarding `CN(C)c1nc(Oc2ccc(/C=N/O)cc2)nc(N(C)C)n1`, the IC50 result is “inactive”.
As for `CC(=O)N1CCN(c2ccc(N)cc2)CC1`, the IC50 was 13.5 µM (active).
In the case of `C#CCOCCOCCOCCNc1nc(N2CCN(C(=O)[C@H](CCCN=C(N)N)n3cc(C(N)[C@H](C)CC)nn3)CC2)nc(N2CCN(C(=O)[C@H](CCCN=C(N)N)n3cc(C(N)[C@@H](C)CC)nn3)CC2)n1` (some centres not stated), the IC50 result was “inactive”.
The value for `Nc1ccccc1Nc1ccccc1` was 34 µM (active); that for `CCN(CC)c1ccc(NC(=O)CCN2C(=O)c3ccccc3S2(=O)=O)c(C)c1` was “inactive”.
As for `CC(=O)Oc1ccc([N+](=O)[O-])cc1N1C(=O)c2ccccc2C1=O`, the IC50 result is “inactive”.
The value for `CCOc1cc(-c2cc(-c3ccccc3)nc(N)c2C#N)ccc1O` was “inactive”; that for `COc1ccc(Oc2cn[nH]c2-c2ccc(O)cc2O)cc1` was 29.9 µM (active); that for `CCC(=O)N1CCc2cc(S(=O)(=O)CCC(=O)NCc3ccc(C)cc3)ccc21` was “inactive”.
In the case of `COc1cc(/C=N/NC(=O)C2CCN(CC(O)COCc3ccccc3)CC2)ccc1O` (configuration not stated), the IC50 was 34.1 µM (active).
With `COc1ccc(-n2c(=O)c3c4c(sc3n3c(=S)[nH]nc23)CCCC4)cc1` the figure was 30.3 µM (active); with `C/C(=C\C(=O)c1cccnc1)Nc1ccc(O)cc1`, 13.6 µM (active); with `CCCC1=NN2C(=N)/C(=C\c3ccc(SCc4ccco4)o3)C(=O)N=C2S1`, “inactive”.
For `COc1cc(/C=N\NC(=O)CNC(=O)C(c2ccccc2)c2ccccc2)ccc1O`, the IC50 was 50.6 µM (active).
With `CCN1CCN(CC(=O)Nc2ccc(C)c(Br)c2)CC1` the entry was “inactive”.
The value for `Cc1cccc(N2C(S)=C(C#N)C(=O)NC2c2cccs2)c1` (configuration not stated) was “inactive”.
For `COc1cc(/C=N/NC(=O)CN(Cc2ccco2)S(=O)(=O)c2ccccc2)ccc1O`, the half-maximal inhibitory concentration (IC50) is 49.9 µM (active).
With `Cc1ccc(C)c(OCCCCN2CCCCC2)c1` the entry was “inactive”; with `Cc1cccc(C)c1OCCCCN1CCNCC1`, “inactive”; with `COc1cc(CCNC2=CC(=O)c3ncccc3C2=O)ccc1O`, 70.9 µM (active).
With `COc1cc(/C=N/N2CCN(c3ccccc3OC)CC2)ccc1O` the figure was 36.5 µM (active).
As to `COc1ccc(CN2CCC(N3CC(C)OC(C)C3)CC2)c(OC)c1OC` (configuration not stated), the IC50 result was “inactive”.
`Cc1cc(C)c(OCC(O)CN2CCN(C(=O)c3ccccc3)CC2)c(C)c1` (configuration not stated): the IC50 entry was “inactive”.
The value for `O=C(c1ccco1)N1CCN(Cc2cccc([N+](=O)[O-])c2)CC1` was “inactive”; that for `COc1ccc(-c2cc3ccccc3n2CC(O)CN2CCCCC2)cc1` (configuration not stated) was “inactive”.
With `CN(C)c1ccc(NS(=O)(=O)c2ccc(Cl)cc2)cc1` the figure was 33.7 µM (active); with `CCN1/C(=C/c2ccc3cc(C)ccc3[n+]2CC)Sc2ccccc21`, “inactive”; with `O=C(CCc1ccc(O)c(O)c1)N/N=C/c1ccc2c(c1)OCO2`, “inactive”.
For the compound `CCN(CC)c1ccc(/C=N/N2CCOCC2)c(O)c1`, the IC50 is 63.7 µM (active).
With `Cc1nc(C)c(CC(=O)N/N=C/c2ccc(O)cc2)c(=O)[nH]1` the figure was 75.8 µM (active).
With `CN(C)CCCC1Sc2ccccc2Sc2ccccc21` (configuration not stated) the entry was “inactive”.
With `COc1cccc(CNc2ccc(N3CCCCC3)cc2)c1OC` the figure was 4.01 µM (active); with `COC(=O)c1[nH]c2ccccc2c1NC(=O)Oc1ccccc1`, 15.6 µM (active).
With `O=C(CNC1CCCCCC1)Nc1ccccc1N1CCOCC1`, the IC50 entry was “inactive”.
For the compound `CCN(CC)c1ccc(NC(=O)C2CCCC2)cc1`, the 50% inhibitory concentration (IC50) was 76.8 µM (active).
The value for `COc1cc(CNc2ccc3[nH]c(=O)[nH]c3c2)ccc1OCc1ccccc1` was “inactive”; that for `CCN1CCN(C(C)C(=O)NC2CCCCC2)CC1` (configuration not stated) was “inactive”.
For the compound `Cc1ccccc1OCCn1c(=S)[nH]c2c(N)ncnc21`, the 50% inhibitory concentration (IC50) is 68.2 µM (active).
`N#C/C(=C/c1ccc(O)c(O)c1)C(=O)NCc1ccc(Cl)cc1`: the IC50 is 36.5 µM (active).
With `CC(=O)Nc1ccc(N=Nc2ccc(O)cc2)cc1` the figure was 24.5 µM (active); with `C#CCOCCOCCOCCNc1nc(N2CCN(C(=O)C([C@@H](C)O)n3cc([C@@H](N)CCCCN)nn3)CC2)nc(N2CCN(C(=O)[C@H](CCCN=C(N)N)n3cc(C(N)[C@@H](C)CC)nn3)CC2)n1` (some centres not stated), “inactive”.
With `CCN1CCN(CC(=O)Nc2nc3ccc(OC)cc3s2)CC1` the entry was “inactive”.
In the case of `CC1(C)CC(=O)C(C=Nc2ccc(O)cc2)=C(O)C1`, the IC50 was 17.4 µM (active).
With `CCOc1cc(/C=N\NC(=O)CC(=O)NCCc2ccccc2)ccc1O` the figure was 46 µM (active).
The value for `Cc1ccn2c(Nc3ccc4c(c3)OCO4)c(-c3ccc(O)cc3)nc2c1` was 32.4 µM (active).
